Source: PubChem BioAssay (Tox21)
Where “and” joins values, the source holds several entries; their conditions need not be identical. Equal entries are not always repeated. Results filed as inconclusive are left out. Where a call stands in place of a potency, no number is given. Some compounds were tested as several samples or in several runs, with calls that do not always agree. Calls of active or inactive are those of the source. Unless noted, calls follow the shape of the dose curve; as a rule, active = well fitted curve in the direction sought with a large enough effect in the repeat runs; inconclusive = weak or mixed curves; inactive = no such curve, though single readings can be large; an effect the other way counts as inactive or inconclusive.

Experiments:
[1] = qHTS assay to identify small molecule antagonists of the estrogen related receptor (ERR) signaling pathway from Tox21 library - cell viability counter screen (AID 1224834); also: nearly all actives have a fitted effect of over 30% in size; also: potency is read from the fitted curve at half-maximal effect
Outline: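 Cytotoxicity of test substances is gauged in the same ERR cells used for the antagonist screen, after 17.5 h of compound treatment at 37 C, by CellTiter-Fluor fluorescence measured after 30 min.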

[2] = qHTS assay to identify small molecule agonists of the constitutive androstane receptor (CAR) signaling pathway - cell viability counter screen (AID 1224836); also: nearly all actives have a fitted effect of over 45% in size; also: potency is read from the fitted curve at half-maximal effect
Outline: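 Fluorescence from CellTiter-Fluor indicates live cells after 23 h exposure. The human hepatoma line expresses hCAR and a CYP2B6-2.2kb reporter. Incubation medium contains 0.75 uM PK11195 (final).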

[3] = qHTS assay to identify small molecule antagonists of the constitutive androstane receptor (CAR) signaling pathway - cell viability counter screen (AID 1224837); also: nearly all actives have a fitted effect of over 45% in size
Outline: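 Multiplexed cytotoxicity read-out for the CAR antagonist screen: double-stable HepG2-CYP2B6-hCAR cells co-treated with 50 nM CITCO (final) and compound over 15 concentrations, incubated 23 hr, then assessed by CellTiter-Fluor fluorescence.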

[4] = biological target: Nuclear receptor subfamily 1 group I member 3 (Homo sapiens) (UniProt Q14994); experiment: qHTS assay to identify small molecule antagonists of the constitutive androstane receptor (CAR) signaling pathway (AID 1224838); also: nearly all actives have a fitted effect of over 40% in size
Nuclear receptor subfamily 1 group I member 3 (Homo sapiens), sequence (Q14994 whole entry, looked up): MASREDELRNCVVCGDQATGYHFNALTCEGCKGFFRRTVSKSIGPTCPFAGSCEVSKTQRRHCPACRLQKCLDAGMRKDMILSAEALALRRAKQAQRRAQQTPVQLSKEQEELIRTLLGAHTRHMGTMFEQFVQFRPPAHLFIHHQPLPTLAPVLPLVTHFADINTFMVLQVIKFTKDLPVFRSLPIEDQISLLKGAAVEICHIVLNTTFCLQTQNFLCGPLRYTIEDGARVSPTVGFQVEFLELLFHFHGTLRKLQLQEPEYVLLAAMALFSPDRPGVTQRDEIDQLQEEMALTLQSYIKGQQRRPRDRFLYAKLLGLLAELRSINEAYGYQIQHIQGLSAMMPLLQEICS
Outline: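 Compounds were titrated across 15 concentrations onto HepG2 cells double-stably expressing hCAR and a CYP2B6-2.2kb reporter, together with 50 nM CITCO (final). After 24 h at 37 C, luciferase activity was measured by luminescence.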

[5] = biological target: Nuclear receptor subfamily 1 group I member 3 (Homo sapiens) (UniProt Q14994); experiment: qHTS assay to identify small molecule agonists of the constitutive androstane receptor (CAR) signaling pathway (AID 1224839); also: nearly all actives have a fitted effect of over 15% in size; also: potency is read from the fitted curve at half-maximal effect;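 as to activation: HepG2 cells stably carrying human CAR and a CYP2B6 luciferase reporter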
Outline: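 Stable hCAR/CYP2B6-2.2kb HepG2 line in DMEM with 10% FBS; compounds (15 concentrations) and 0.75 uM PK11195 final, 24 h at 37 C/5% CO2, then ONE-Glo luminescence after 30 min.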

[6] = qHTS assay to identify small molecule antagonists of the estrogen related receptor signaling pathway with the pleiotropic PPARgamma coactivator (PGC) from Tox21 10K library - cell viability counter screen (AID 1224840; active = well fitted cell-killing curve with a large enough effect in the repeat runs, not every such curve was filed as active; also: nearly all actives have a fitted effect of over 40% in size; also: potency is read from the fitted curve at half-maximal effect)
Outline: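 Step one, plate 2,000 PGC/ERR cells per well; step two, incubate 6 h at 37 C/5% CO2; step three, pin-transfer compounds; step four, incubate 17.5 h; step five, add CellTiter-Fluor and read fluorescence after 30 min.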

[7] = qHTS assay to identify small molecule agonists of the hypoxia (HIF-1) signaling pathway - cell viability counter screen (AID 1224844; calls by dose curve; also: nearly all actives have a fitted effect of over 50% in size; also: potency is read from the fitted curve at half-maximal effect)
Outline: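 Tox21 10K compounds were added to HRE-bla ME-180 cells (0.5% dialyzed FBS) and incubated 17 hrs at 37C; ATP-based CellTiter-Glo luminescence then reported cell viability in the same wells.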

[8] = qHTS assay to identify small molecule agonists of H2AX (AID 1224845; active = well fitted activation curve with a large enough effect in the signal ratio in the repeat runs, not every such curve was filed as active; the % refers to the signal ratio)
Outline: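 Wild-type CHO-K1 cells plated overnight, then exposed 3 hr at 37C to compounds at 15 concentrations (0.76% DMSO). Lysed, then HTRF anti-pH2AX(S139)-cryptate/anti-H2AX-d2 detection after 24 hr at room temperature; emissions 665 and 620 nm.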

[9] = qHTS assay to identify small molecule agonists of the hypoxia (HIF-1) signaling pathway (AID 1224846; active = well fitted activation curve with a large enough effect in the signal ratio in the repeat runs, not every such curve was filed as active; the % refers to the signal ratio)
Outline: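 Steps: seed ME-180 HRE-bla cells (2,000/well, 0.5% dialyzed FBS); incubate 5 hrs at 37C; pin-transfer compounds or DMSO; incubate 17 hrs; add LiveBLAzer B/G substrate CCF4-AM; measure reporter activation by FRET.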

[10] = qHTS RealTime-Glo MT Cell Viability Assay in HepG2 cells - 24 hour (AID 1224867); also: nearly all actives have a fitted effect of over 50% in size
Outline: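 HepG2 suspension premixed with RealTime-Glo reagents is plated at 600 cells per well and left 5 h at 37 C/5% CO2. Compounds in DMSO then go in, and bioluminescence reflecting viable cell number is recorded over 40 h.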

[11] = qHTS RealTime-Glo MT Cell Viability Assay in HEK293 cells - 32 hour (AID 1224868); also: nearly all actives have a fitted effect of over 50% in size; also: potency is read from the fitted curve at half-maximal effect
Outline: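 Reads taken at 0, 8, 16, 24, 32 and 40 h from the same wells. HEK293 cells (600/well) carried RealTime-Glo reagents from seeding, with compound added after a 5 h settle at 37 C.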

[12] = A CellTox Green Cytotoxicity Assay to monitor cytotoxicity in HEK293 cells - 0 hour (AID 1224869); also: nearly all actives have a fitted effect of over 50% in size; also: potency is read from the fitted curve at half-maximal effect
Outline: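 Cytotoxicity was tracked continuously in HEK293 cells by a DNA-binding dye excluded from viable cells. Compounds were transferred in DMSO 5 h after seeding; fluorescence was recorded at intervals up to 40 h.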

[13] = biological target: Luciferin 4-monooxygenase (Photinus pyralis) (UniProt P08659); experiment: qHTS assay to identify small molecule inhibitors of firefly luciferase (AID 1224835); also: nearly all actives have a fitted effect of over 25% in size; also: potency is read from the fitted curve at half-maximal effect
Luciferin 4-monooxygenase (Photinus pyralis), sequence (P08659 whole entry, looked up): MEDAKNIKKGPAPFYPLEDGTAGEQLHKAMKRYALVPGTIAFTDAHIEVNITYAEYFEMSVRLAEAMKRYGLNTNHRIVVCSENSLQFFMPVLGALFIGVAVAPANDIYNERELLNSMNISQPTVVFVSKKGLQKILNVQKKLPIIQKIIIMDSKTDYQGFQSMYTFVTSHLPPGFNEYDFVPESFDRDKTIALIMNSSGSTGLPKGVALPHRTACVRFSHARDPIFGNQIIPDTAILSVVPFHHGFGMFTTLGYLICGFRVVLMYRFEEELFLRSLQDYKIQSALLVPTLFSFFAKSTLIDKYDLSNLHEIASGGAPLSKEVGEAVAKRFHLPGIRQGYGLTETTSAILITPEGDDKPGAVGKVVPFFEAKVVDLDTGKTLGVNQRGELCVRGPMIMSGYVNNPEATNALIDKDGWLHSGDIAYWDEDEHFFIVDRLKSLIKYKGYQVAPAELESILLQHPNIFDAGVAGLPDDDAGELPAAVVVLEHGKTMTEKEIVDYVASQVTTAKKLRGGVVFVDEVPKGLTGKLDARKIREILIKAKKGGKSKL
Outline: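 Quantitative HTS format; KM concentrations of both substrates. Purified P. pyralis FLuc activity quantified from luminescence images.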

[14] = biological target: Thyrotropin receptor (Homo sapiens) (UniProt P16473); experiment: qHTS assay to identify small molecule agonists of the thyroid stimulating hormone receptor (TSHR) signaling pathway (AID 1224843; calls by dose curve; also: nearly all actives have a fitted effect of over 45% in size; also: potency is read from the fitted curve at half-maximal effect)
Thyrotropin receptor (Homo sapiens), sequence (P16473 whole entry, looked up): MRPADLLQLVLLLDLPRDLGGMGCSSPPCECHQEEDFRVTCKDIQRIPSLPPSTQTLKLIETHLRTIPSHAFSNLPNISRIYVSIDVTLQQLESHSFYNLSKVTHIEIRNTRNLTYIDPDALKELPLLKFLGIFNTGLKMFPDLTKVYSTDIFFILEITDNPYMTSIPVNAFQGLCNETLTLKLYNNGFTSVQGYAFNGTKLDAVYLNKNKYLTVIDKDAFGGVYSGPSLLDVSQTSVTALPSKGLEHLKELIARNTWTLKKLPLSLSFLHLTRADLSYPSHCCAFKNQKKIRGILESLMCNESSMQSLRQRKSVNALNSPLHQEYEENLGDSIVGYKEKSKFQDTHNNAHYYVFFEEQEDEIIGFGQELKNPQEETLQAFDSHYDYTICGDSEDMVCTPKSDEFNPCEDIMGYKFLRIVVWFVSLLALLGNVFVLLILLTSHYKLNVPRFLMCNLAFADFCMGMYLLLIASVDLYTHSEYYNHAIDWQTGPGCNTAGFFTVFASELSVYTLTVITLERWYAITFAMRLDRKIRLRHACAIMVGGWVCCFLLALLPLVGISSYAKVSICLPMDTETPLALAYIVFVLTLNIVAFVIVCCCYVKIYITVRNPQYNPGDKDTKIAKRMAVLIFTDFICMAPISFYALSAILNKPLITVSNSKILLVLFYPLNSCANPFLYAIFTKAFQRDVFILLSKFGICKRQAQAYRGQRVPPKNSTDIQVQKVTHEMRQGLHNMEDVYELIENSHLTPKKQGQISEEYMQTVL
Outline: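 TSHR-expressing HEK293 cells (800 per well) were exposed to compounds for 30 min at room temperature. cAMP was then detected by HTRF competition with cAMP-d2 and anti-cAMP cryptate, read after 1 h at room temperature. Fifteen concentrations, triplicate.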

[15] = qHTS assay to identify small molecule agonists of H2AX - cell viability counter screen (AID 1224847; calls by dose curve; also: nearly all actives have a fitted effect of over 30% in size; also: potency is read from the fitted curve at half-maximal effect)
Outline: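 Viability of CHO-K1 (wild type) cells after 3 hr compound exposure was measured by CellTiter-Glo luminescence.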

[16] = qHTS assay to identify small molecule antagonists of the estrogen related receptor signaling pathway with the pleiotropic PPARgamma coactivator (PGC) from Tox21 10K library (AID 1224841; call rule not given here; also: potency is read from the fitted curve at half-maximal effect)
Outline: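 Antagonism in this quantitative HTS is taken from loss of luciferase signal in PGC/ERR cells. Cells (2,000/well) are treated with compounds in DMSO after a 6 h settling period and read by One-Glo luminescence after 18 h.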

[17] = qHTS assay to identify small molecule agonists of the estrogen related receptor signaling pathway with the pleiotropic PPARgamma coactivator (PGC) from Tox21 10K library (AID 1224842); also: nearly all actives have a fitted effect of over 15% in size; also: potency is read from the fitted curve at half-maximal effect
Outline: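 PGC/ERR reporter cells (NTP line) were seeded 2,000 per well, rested 6 h at 37 C/5% CO2, then pin-dosed with compounds in DMSO for 18 h at 37 C; luciferase read by One-Glo luminescence after 30 min at room temperature.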

[18] = qHTS assay to identify small molecule antagonists of the estrogen related receptor (ERR) signaling pathway from Tox21 library (AID 1224848)
Outline: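 Cells: ERR line, 2,000/well; 6 h preincubation 37 C/5% CO2. Cpd in DMSO via pin tool; 18 h, 37 C. ONE-Glo, 30 min RT, luminescence.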

[19] = qHTS assay to identify small molecule agonists of the estrogen related receptor (ERR) signaling pathway from Tox21 library (AID 1224849; calls by dose curve; also: nearly all actives have a fitted effect of over 15% in size); conditions: ERR reporter cell line, ONE-Glo luciferase, 18 h; at 92.4 µM (top of the series)
Outline: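 Agonist signal is luciferase luminescence from an ERR reporter cell line treated 18 h at 37 C with DMSO-dissolved compounds, read 30 min after ONE-Glo addition at room temperature.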

SMILES | Potency [1] | Potency [2] | Potency [3] | Potency [4] | Potency [5] | Potency [6] | Potency [7] | Potency [8] | outcome [9] | Potency [10] | Potency [11] | Potency [12] | Potency [13] | Potency [14] | Potency [15] | Potency [16] | Potency [17] | Potency [18] | activity change, positive = activation [19]
Clc1nc(Cl)nc(Cl)n1 | inactive | inactive | inactive | inactive | inactive | inactive | inactive | inactive | inactive | inactive | inactive | inactive |  |  |  |  |  |  | 
CCCCCc1cc(O)cc(O)c1 | 54.5 µM (active) | inactive |  |  | 54.5 µM (active) | inactive and 48.6 µM (active) | inactive | inactive | inactive |  | 24.5 µM (active) |  | 63.6 µM (active) and 39.9 µM (active) | inactive | 113 µM (active) |  |  |  | 
CC1(C)C(C=C(Cl)Cl)C1C(=O)OC(C#N)c1cccc(Oc2ccccc2)c1 (centres undefined) | inactive | inactive | inactive |  |  | inactive | inactive | inactive | inactive | inactive | inactive | inactive | inactive | inactive | inactive |  |  |  | 
O=C(Nc1ccc(Br)cc1)c1cc(Br)cc(Br)c1O | inactive and 19.3 µM (active) and 10.6 µM (active) | 27.2 µM (active) and 16.8 µM (active) |  |  |  | inactive and 21.1 µM (active) | 38.8 µM (active) and 24.5 µM (active) | inactive |  | inactive | 21.8 µM (active) and 21.9 µM (active) | inactive and 38.9 µM (active) | 3.98 µM (active) and 5.03 µM (active) and 6.92 µM (active) | inactive | 28.3 µM (active) and 35.7 µM (active) and 39.1 µM (active) | 13.6 µM (active) and 13.7 µM (active) and inactive | inactive |  | 
CCCCCCCCCCCOC(=O)c1ccccc1C(=O)OCCCCCCCCCCC | inactive | inactive | inactive |  |  | inactive | inactive | inactive | inactive |  | inactive | inactive | inactive | inactive |  |  |  |  | 
Cc1ccc(N)c(N)c1 |  | inactive | inactive |  | 27.4 µM (active) and 24.3 µM (active) | inactive | inactive | inactive | inactive |  |  |  | 15.9 µM (active) and 2.52 µM (active) | inactive | inactive |  |  |  | 
NC(=S)Nc1ccccc1 | 22 µM (active) and inactive | inactive | inactive |  |  | inactive | inactive | inactive | inactive |  | 5.59 µM (active) and inactive | 49.8 µM (active) and inactive | inactive | inactive |  |  |  |  | 
Cc1ccc2c(c1N)C(=O)c1ccccc1C2=O | 30.3 µM (active) |  |  |  | 4.28 µM (active) and 7.7 µM (active) | inactive | inactive | inactive | inactive | inactive | 8.62 µM (active) and 7.76 µM (active) | inactive | 3.95 µM (active) and 5.64 µM (active) | inactive | inactive | inactive | 19.1 µM (active) and 9.69 µM (active) |  | 
c1ccc(P(c2ccccc2)c2ccccc2)cc1 | inactive | inactive | inactive |  |  | inactive |  | inactive | inactive | inactive | inactive | inactive | inactive | inactive | inactive |  |  |  | 
CCN(CC)C(=O)/C(Cl)=C(\C)OP(=O)(OC)OC | inactive | inactive | inactive |  |  | inactive | inactive | inactive | inactive | inactive | inactive | inactive | inactive | inactive | inactive |  |  |  | 
Oc1cc(Cl)c(Cl)cc1Cl | inactive | inactive | inactive |  |  | inactive | inactive | inactive | inactive |  | inactive |  | inactive | inactive |  |  |  |  | 
CCOCN(C(=O)CCl)c1c(C)cccc1CC |  | inactive | inactive |  | 18.3 µM (active) and 15.4 µM (active) | inactive | 51.9 µM (active) |  | inactive | inactive | inactive |  | inactive | 8.15 µM (active) and inactive |  | 36.4 µM (active) and 13.7 µM (active) | inactive | 23 µM (active) and 27.3 µM (active) | -61% (inactive) and -71.1% (inactive)
